# This is one part of a sample in which hits are shown more often than they occur.
# TTR transcr act: increases transthyretin transcription. SH-SY5Y TTR promoter Gaussia luciferase, luminescence; 100% = recombinant luciferase protein wells. 92,000 compounds, 1.3% hits. activation, % at 16.7 µM;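 active means activation above the mean of all tested compounds plus 3 SD, cut at about 9.5% in these data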;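 further: cells exposed to compounds for one day before reading; 0% = median of all test compound wells on the plate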
# TTR inh HuH7: counter-screen for TTR activators: TTR transcription inhibitors in HuH7 cells; shares compounds with TTR transcr act; HuH7 TTR promoter-Gaussia luciferase reporter, luminescence; inhibition, % at 16.7 µM; 1,100 compounds, 4% hits;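 active means average inhibition above the solvent-only control wells' mean plus 3 SD, cut at about 15% in these data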;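 further: 0% = cells with DMSO only and 100% = cells with inhibitor control FD; inhibitors lower well luminescence so higher value means more inhibition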
# TTR up confirm: human TTR transcription activation, confirmation; 1,100 tested, under 10 active; SHSY5Y TTR promoter Gaussia luciferase, luminescence; 100% = purified Lucia enzyme wells, no cells; activation, % at 16.7 µM; shares compounds with TTR transcr act;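 active means mean activation above a set limit taken from the earlier primary screen, cut at about 11% in these data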;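 further: 0% = DMSO-treated cells and 100% = recombinant Lucia luciferase without cells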
# Starred values were filed as active, the others as inactive.
SMILES,TTR transcr act,others
C/C(=N/NS(=O)(=O)c1ccc(Cl)cc1)c1ccncc1,4,
CCNC(=O)C(=O)Nc1cc2c3c(c1)CCN3C(=O)CC2,-2,
O=C(CC1C(=O)NCCN1Cc1ccccc1C(F)(F)F)NC1CCCCCC1 (centres undefined),10*,TTR inh HuH7=-7;TTR up confirm=2
CCc1nc2c(OCCC3CCCCC3)cccn2c1N(C)C(=O)c1ccc(OC)cc1,-2,
CS(=O)(=O)N1CCC(C(=O)Nc2cccc(C(F)(F)F)c2)CC1,0,
COc1ccc(OC)c(N/C=C2/CCCCC2=O)c1,11*,TTR inh HuH7=4;TTR up confirm=1
COc1ccc(-c2nn(-c3ccccc3)cc2CNC[C@H]2O[C@@H](n3ccc(=O)[nH]c3=O)[C@H](O)[C@@H]2O)cc1,0,
CC(C)c1ccc(NC(=O)CCN2C(=O)[C@@H]3Cc4ccccc4CN3C2=O)cc1,-1,
COCC(C)NC(=O)Cn1c(SCc2ccccc2)nc2ccccc21 (centres undefined),1,
Cc1ccccc1C(=O)N1CCC2CC1c1cc(Cl)ccc12 (centres undefined),1,
Cc1ccc(C(=O)N2CCCC(CCC(=O)N3CCN(c4ccccn4)CC3)C2)s1 (centres undefined),4,
Cc1ccc(C(=O)Nc2ccc3c(c2)CCC3)cc1,0,
O=C(NCCCc1ccccc1)[C@H](CO)NC1(C(=O)NCCc2c[nH]c3ccccc23)CCCCC1,2,
O=C(CSc1ccc(Cl)cc1)Nc1cccc(-c2nc3ncccc3o2)c1,-2,
Cc1ccccc1CC(=O)N1CCCC(CCC(=O)N2CCN(c3ccccn3)CC2)C1 (centres undefined),11*,TTR inh HuH7=-1;TTR up confirm=0
O=C(NCc1ccccn1)[C@@H]1CCCN1C(=O)[C@@H]1CCCN1C(=O)c1cccs1,3,
O=C1CN(S(=O)(=O)c2cccc(Br)c2)CCN1,14*,TTR inh HuH7=-10;TTR up confirm=0
COc1ccc(NC(=O)c2c(C)nn(-c3ccccc3)c2Cl)cc1,1,
Cc1cccc(NC(=O)COC(=O)c2ccccc2SCC(=O)N2CCCC2)c1,0,
O=C(NCc1ccccc1Cl)O[C@H]1CC[C@@]23CCCN2C(=O)CCC[C@H]3C1,0,
CC1CCC(=O)N(CCOc2ccccc2)CC1 (centres undefined),1,
CC1(C(=O)NS(=O)(=O)c2cccc(F)c2)CCN1C(=O)c1ccccc1 (centres undefined),1,
Cc1c(C(=O)O)cnc2cc(-c3ccc(Cl)cc3)nn12,-1,
Cc1cc(=O)n2nc(N3CCC(C(=O)NCc4cccc(Br)c4)CC3)sc2n1,3,
CCCS(=O)(=O)NC(=O)C1(C)CCN(C(=O)Cc2ccc3ccccc3c2)C1 (centres undefined),1,
SMILES,TTR transcr act,others
O=C(CO/N=C/c1ccc(Cl)cc1Cl)NNC(=O)c1ccc(Cl)cc1Cl,0,
Cc1cccc(C)c1NC(=O)COC(=O)c1cc(=O)[nH]c2ccccc12,-2,
N#Cc1ccc(OCC(=O)NCCCn2ccnc2)cc1,0,
O=C(NC1CCCC1)C(c1ccccn1)N(C(=O)c1csnn1)c1ccc(F)cc1 (centres undefined),0,
C[C@@H]1COC(=O)[C@@H](CC(=O)OC(C)(C)C)C/C=C\C[C@@H](CC(=O)N[C@H](CO)Cc2ccccc2)C(=O)N1,-1,
CCC(C)NS(=O)(=O)c1cc2c3c(c1)CCN3C(=O)CC2 (centres undefined),0,
CC(C)N(C)S(=O)(=O)c1ccc(Cl)c(C(=O)O)c1,0,
CCCn1c(SCC(=O)N(CC)c2c(N)n(Cc3ccccc3)c(=O)[nH]c2=O)nnc1-c1ccncc1,-1,
COc1ccc(-c2nc(SCC(=O)NC3CCCC3)c(-c3ccc(OC)cc3)[nH]2)cc1,-1,
Cc1cc(C)cc(-c2c(C(=O)c3ccccc3)[nH]c(N)c2C(=O)NCCc2c[nH]c3ccccc23)c1,2,
Cc1ccccc1C(=O)N1CCC[C@H]1C(=O)N1CCC[C@H]1C(=O)NCc1ccccn1,14*,TTR inh HuH7=-5;TTR up confirm=-1
O=c1[nH]c2cccc(Cl)c2c2ccccc12,1,
CN(C)c1ccc(CC(=O)N2CCCC(c3cc(C(=O)Nc4ccccc4)no3)C2)cc1 (centres undefined),0,
O=C(NCc1cccs1)NC1CCCCC1,1,
Cc1cc(C(=O)NCC(=O)Nc2ccc(F)c(F)c2)c(C)o1,0,
Cc1ccc(NC(=O)c2scc3c2CCCC3)cc1,22*,TTR inh HuH7=10;TTR up confirm=-2
CN(CC(=O)Nc1cccc(F)c1)C(=O)c1ccc2c(c1)CC(c1ccccc1)OC2=O (centres undefined),-2,
CN(C)CCN(Cc1ccccc1)C(c1ccnc2ccccc12)c1nnnn1-c1ccc2c(c1)OCCO2 (centres undefined),0,
CN1CCN(C(=O)c2cc([N+](=O)[O-])ccc2Cl)CC1,-1,
CCOC(=O)c1ccc(NC(=O)c2cccc(C)c2[N+](=O)[O-])cc1,1,
Cc1ccccc1Nc1cccc2nonc12,18*,TTR inh HuH7=-9;TTR up confirm=2
O=C(NCCc1ccccc1)c1ccc(NC(=O)C2CCCCC2)cc1,0,
O=c1c2ccccc2on1-c1ccccc1,-1,
CCCCOc1ccc(OCCNC(=O)c2ccco2)cc1,4,
CCN(C(=O)COC(=O)[C@H](C)N=C1NS(=O)(=O)c2ccccc21)C1CCS(=O)(=O)C1 (some centres undefined),2,
SMILES,TTR transcr act,others
CCC(C)CCN1C(N(C)C)=NC[C@@H]1Cc1ccccc1 (some centres undefined),1,
COc1ccc(N2CCN(C(=O)CCNC(=O)Cn3ccc4ccccc4c3=O)CC2)cc1,0,
COc1cc(NC(=O)CSc2nc3c(c(=O)n(C)c(=O)n3C)n2C)cc(OC)c1,-1,
CC(=O)c1cnc2cc(-c3ccc(Cl)cc3)nn2c1C,12*,TTR inh HuH7=13;TTR up confirm=-1
CCC(=O)c1ccc(OCC(=O)N(C)CC(=O)Nc2cccc(F)c2)cc1,10.0*,TTR inh HuH7=-14;TTR up confirm=0
O=S1(=O)CCOC[C@H](Cc2ccccc2)N1Cc1cccc(F)c1,0,
C=CC(=O)N1C/C=C\C(c2ccc(OC)cc2)N(Cc2ccc(F)cc2)C(=O)C1 (centres undefined),-2,
CCOC(=O)c1ccccc1NC(=O)C=C(C)C,0,
COc1cccc(-c2csc(NC(=O)Nc3ccccc3)n2)c1,-5,
C[C@@H]1CN([C@@H](C)CO)C(=O)CCCn2cc(nn2)CO[C@H]1CN(C)S(=O)(=O)c1ccccc1C#N,2,
Fc1cccc(CNC2CCC23CCC(c2ccccc2)CC3)c1 (centres undefined),0,
O=C(NNC(=S)NC1CC2C=CC1C2)c1ccncc1 (centres undefined),1,
CN(C)CCCNC(=O)C[C@@H]1CC[C@@H]2[C@H](COc3ccc(NC(=O)c4cccc(F)c4)cc3C(=O)N2C)O1,0,
Cc1ccccc1Nc1nc2ccccc2n1C(C)C,0,
CC1(C)C(CO)=CC(=O)C2=C1SCC(=O)N2,11*,TTR inh HuH7=-9;TTR up confirm=0
CC(C)Cc1cc(C(=O)NCCCN2CCOCC2)no1,11*,TTR inh HuH7=2;TTR up confirm=-1
O=C(COC(=O)/C=C/c1ccc(F)cc1)NC1CCCC1,2,
Cc1cccc(C(=O)OCC(=O)NC2CC2)c1O,-1,

# Screening data deposited in PubChem BioAssay by The Scripps Research Institute Molecular Screening Center.
